Source: PubChem BioAssay (Broad Institute)
A1 inh: A1 inhibition; 21,000 tested, 0.51% active; MEF A1-2A-BIM cells, caspase-Glo luminescence, 3 h; percent of clofoctol signal, DMSO as zero; caspase activation, % (concentration not given with the values);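 active = most replicate scores above 10, or exactly half above 10 with mean activity above 10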;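 note: effector caspase 3 and 7 activity cleaving a DEVD luciferin substrate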
Of the large screens only hits and unclear results are named; the others gave an inactive call. Shown is part of a subset that was picked to be rich in hits.

Cc1c(C(=O)Nc2ccccc2Br)oc2ccc(S(=O)(=O)N3CCCC3)cc12	A1 inh 60.0
N#Cc1c(OCC(F)(F)F)ccc(SCc2ccccc2)c1OCC(F)(F)F	none
COC(=O)Cn1c(Cl)nc2c1c(=O)n(C)c(=O)n2C	none
CN(C)CCN(C(=O)CN1C(=O)c2ccccc2C1=O)c1nc2c(F)cc(F)cc2s1	none
CC1OC(OC2C(CO)OC(OC(=O)[C@]34CCC(C)(C)CC3C3=CCC5[C@@]6(C)CC[C@H](OC7OC(C)C(OC8OCC(O)(COC9OCC(O)C(OC%10OCC(OC%11OCC(O)(CO)C%11O)C(O)C%10O)C9O)C8O)C(O)C7O)C(C)(C)C6CC[C@@]5(C)[C@]3(C)CC4)C(O)C2O)C(O)C(O)C1O (some centres undefined)	A1 inh 12
FC(F)(F)c1[nH]nc(-c2ccccc2)c1C12CC3CC(CC(C3)C1)C2	A1 inh 11.0
c1ccc(-c2nc(C34CC5CC(CC(C5)C3)C4)cs2)cc1	none
Nc1ccc(-c2nc3ccccc3[nH]2)cc1	none
CNC(=O)C(C)n1c2ccccc2c2cn[nH]c(=O)c21 (centres undefined)	none
CC(=O)N[C@H]1[C@H](O[C@H]2CC[C@@]3(C)C(CC[C@]4(C)C3CC=C3[C@@H]5CC(C)(C)CC[C@]5(C(=O)OC5OCC(O)C(O)C5O)C(O)C[C@]34C)C2(C)C)O[C@H](COC2OCC(O)C(OC3OCC(O)C(O)C3O)C2O)[C@@H](O[C@@H]2O[C@@H](C)[C@H](O)[C@@H](O)[C@H]2O[C@@H]2O[C@@H](C)[C@H](O)[C@@H](O)[C@H]2O)[C@@H]1O (some centres undefined)	A1 inh 35
Cc1ccccc1C(=O)Nc1cccc(-c2cn3ccccc3n2)c1	none
O=C(c1cnn2ccccc12)N1CCC(C(O)(c2ccccc2)c2ccccc2)CC1	none
Oc1cc(C2CCCCC2)cc(C2CCCCC2)c1	A1 inh 46
CC1CCCCC1NC(=O)CCn1nc(-c2ccccc2)ccc1=O (centres undefined)	none
CC(O)(C#Cc1ccccc1)c1ccc(N2CCCCC2)c(F)c1 (centres undefined)	none
CCOC(=O)c1c(/N=C/C2C(=O)NC(=S)NC2=O)sc2c1CCCCC2	none
CCCC(=O)Nc1ccc(-c2nc3cc4ccccc4cc3[nH]2)cc1	none
Cc1ccc(SC(=O)c2c(C)noc2-c2cc(C)on2)cc1	A1 inh 9.8
COC(=O)c1ccc(C2C3=C(CC(C)(C)CC3=O)Nc3ccccc3N2C(=O)C(C)C)cc1 (centres undefined)	none
CC(=O)N/C(=C\c1ccccc1)C(=O)NC1CCCCC1C (centres undefined)	none
CCCc1ccc(-c2c(C)sc(N)c2C#N)cc1	A1 inh 12
COc1ccc(CSc2nnc(SCc3ccc(C(=O)O)cc3)s2)cc1	none
CC1(C)CC2CC(C)(CN2C(=O)Nc2ccc3snnc3c2)C1 (centres undefined)	none
CCOC(=O)N1CCC(n2c(SCC(=O)Nc3ccc(C)cc3)nc3ccccc3c2=O)CC1	none
COc1ccc(NC(=O)c2ccc(CSc3ccccn3)cc2)cc1	none
Cc1sc2nc3c4ccccc4c(NCC4CCCO4)nn3c(=O)c2c1C (centres undefined)	none
COc1cc(Nc2nc(SCC(=O)c3ccc(O)c(O)c3)nc3ccccc23)cc(OC)c1	none
N#Cc1c(N)nc(SCC(=O)c2ccc3ccccc3c2)c(C#N)c1-c1cccc(F)c1	none
COC(=O)c1ccc(NC(=O)COc2ccc3ccccc3c2Br)cc1	none
CCCn1nc(NC(=O)c2cccc(Cl)c2)c2cc3cc(C)ccc3nc21	A1 inh 12.2
CCCc1cc(=O)[nH]c(SCC(=O)NCCc2ccccc2)n1	none
N#CCc1nc(=O)c2ccccc2s1	none
COC(=O)C1=C(C)NC(=O)CC1c1ccccc1I (centres undefined)	none
CC1OC(OC2CCC3(C)C(CCC4(C)C3CC=C3C5CC(C)(C)CCC5(C(=O)OC5OC(CO)C(OC6OCC(OC7OC(CO)C(O)C(O)C7O)C(OC7OCC(O)C(O)C7O)C6O)C(O)C5O)CCC34C)C2(C)C)C(O)C(O)C1OC1OCC(O)C(O)C1O (centres undefined)	none
CN1C(=O)[C@@]2(Cc3ccccc3)SSS[C@]1(CO)C(=O)N2C	A1 inh 31
C=CCNC(=O)COc1ccc(C(C)C)cc1	none
CCCNC(=O)c1cc(=O)n(Cc2ccc(C)cc2)c2ccccc12	none
CC1(c2cccs2)CC(c2cccs2)=Nc2ccccc2N1 (centres undefined)	none
CC1OC(O[C@H]2CC[C@@]3(C)C(CC[C@]4(C)C3CC=C3C5CC(C)(C)CC[C@]5(C(=O)OC5OC(CO)C(OC6OC(CO)C(O)C(O)C6O)C(O)C5O)CC[C@]34C)C2(C)C)C(O)C(O)C1OC1OCC(O)(COC2OCC(O)C(OC3OCC(OC4OCC(O)(CO)C4O)C(O)C3O)C2O)C1O (some centres undefined)	none
CC(C)c1ccc2c(c1)CCC1[C@](C)(C(=O)O)CCC[C@]21C (some centres undefined)	none
CS(=O)(=O)N1CCC(C(=O)NCCN2CCCCCC2)CC1	none
CC(C)c1c(O)ccc2c1CCC1C(C)(C)CCC[C@]21C (some centres undefined)	A1 inh 43
Cc1cccc(NC(=O)c2cccc(Cn3nc(C)c(Cl)c3C)c2)c1C	none
Nc1cc(C(F)(F)F)ccc1Oc1ccc(C2CCCCC2)cc1	A1 inh 11.4
CC(C)(C)c1ccc(NC(=O)/C=C/c2ccc(-c3cccs3)s2)cc1	none
Cc1ccc(NC(=O)c2oc3ccc(S(=O)(=O)N4CCCC4)cc3c2C)cc1C	none
O=C(Nc1cccc(Br)c1)c1cccc2c1C(=O)c1ccccc1-2	A1 inh 26
O=C(c1ccc2c(c1)C(=O)c1ccccc1-2)c1ccccc1Br	none
Cc1c(C(=O)Nc2ccc(S(=O)(=O)N3CCCCC3C)cc2)oc2ccccc12 (centres undefined)	none
O=C1Nc2ccccc2/C1=C\c1c(Cl)[nH]c2ccccc12	none
Cc1cc(C)cc(NC(=O)c2cc3ccccc3o2)c1	none
COc1ccc(C(=O)Nc2ccc(-c3cn4ccccc4n3)cc2)cc1	A1 inh 31.1
CCc1ccc(Sc2cc(C(=O)NCc3cccnc3)c3ccccc3n2)cc1	none
Cc1ccc(C(=O)Oc2ccc3oc(=O)sc3c2)cc1	none
CCCCS(=O)CSc1nc(-c2cccs2)cc(-c2ccccc2)c1C#N (centres undefined)	none
CCn1c2c(c3cc(C4CCCCC4)ccc31)CCCC2=O	none
c1ccc(C(c2ccccc2)N2CCN(CCCc3c[nH]c4ccccc34)CC2)cc1	none
C=CCn1c(=O)c2c(nc3n2CC(C)CN3Cc2ccccc2)n(C)c1=O (centres undefined)	none
CCOC(=O)c1c(C)[nH]c(/C(C)=N\O)c1C	none
O=C(Nc1ccc(F)cc1)N1CCC2(CC1)C(=O)NCN2c1ccccc1	none
CN(Cc1ccccc1)S(=O)(=O)c1ccc(C(=O)Nc2ccc(-c3nc4ccccc4[nH]3)cc2)cc1	A1 inh 22
CC(NC(=O)CC(c1ccccc1)c1ccccc1)c1ccccc1 (centres undefined)	none
COCc1nnc(NC(=O)/C=C/c2cc(OC)c(OC)c(OC)c2)s1	none
